Legend:
Assay in all cases: log2 ratio of Biotin-Ahx-Ub-VS probe labelling (fragment/DMSO); higher = less target engagement (more negative = stronger competition), active = hit call of the paper (q ≤ 0.05, log2 ratio ≤ -1)
Settings in all cases: compound concentration: 200 uM; treatment time: 3 h
USP42 = target: T1, USP42 (UniProt Q9H9J4)
T1 sequence (whole entry): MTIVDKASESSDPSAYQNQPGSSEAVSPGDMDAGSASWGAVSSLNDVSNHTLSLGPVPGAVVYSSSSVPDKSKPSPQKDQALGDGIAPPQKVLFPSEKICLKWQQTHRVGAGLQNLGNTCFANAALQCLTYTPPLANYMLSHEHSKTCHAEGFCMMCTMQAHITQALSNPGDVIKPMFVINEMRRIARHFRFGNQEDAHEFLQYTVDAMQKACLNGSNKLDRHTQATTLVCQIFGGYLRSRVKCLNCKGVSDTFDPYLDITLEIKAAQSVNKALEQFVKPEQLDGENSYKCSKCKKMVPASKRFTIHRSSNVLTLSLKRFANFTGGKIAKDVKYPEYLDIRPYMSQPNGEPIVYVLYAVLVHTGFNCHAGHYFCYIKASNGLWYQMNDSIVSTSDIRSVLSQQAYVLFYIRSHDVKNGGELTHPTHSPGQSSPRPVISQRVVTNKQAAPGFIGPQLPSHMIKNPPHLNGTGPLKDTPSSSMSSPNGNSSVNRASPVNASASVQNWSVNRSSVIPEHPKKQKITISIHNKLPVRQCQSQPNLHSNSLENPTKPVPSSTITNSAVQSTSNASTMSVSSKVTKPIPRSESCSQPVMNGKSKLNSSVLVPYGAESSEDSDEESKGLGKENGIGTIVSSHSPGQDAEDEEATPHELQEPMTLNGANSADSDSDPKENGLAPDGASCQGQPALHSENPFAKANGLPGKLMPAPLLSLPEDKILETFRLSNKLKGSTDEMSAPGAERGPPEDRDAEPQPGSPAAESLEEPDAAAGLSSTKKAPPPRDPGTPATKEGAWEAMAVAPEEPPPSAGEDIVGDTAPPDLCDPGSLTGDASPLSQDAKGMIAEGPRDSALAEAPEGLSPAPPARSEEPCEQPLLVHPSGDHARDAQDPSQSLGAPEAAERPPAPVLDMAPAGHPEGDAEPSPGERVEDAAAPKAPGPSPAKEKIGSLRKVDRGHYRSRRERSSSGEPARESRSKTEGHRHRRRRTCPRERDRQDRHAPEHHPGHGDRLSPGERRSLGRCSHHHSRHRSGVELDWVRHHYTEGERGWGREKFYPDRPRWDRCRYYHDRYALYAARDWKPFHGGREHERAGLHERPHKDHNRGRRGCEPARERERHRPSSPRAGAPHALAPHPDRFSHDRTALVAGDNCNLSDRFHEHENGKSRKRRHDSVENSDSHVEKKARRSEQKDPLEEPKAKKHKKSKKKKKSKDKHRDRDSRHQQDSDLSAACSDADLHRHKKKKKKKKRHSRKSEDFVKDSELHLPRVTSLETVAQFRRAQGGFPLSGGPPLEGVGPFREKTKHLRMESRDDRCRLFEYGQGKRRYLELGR
Method in brief: (§1)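 Global-median-normalised Spectronaut label-free quantities were compared by unpaired t-test, and values are average log2 ratios of fragment over vehicle. Only proteins with ≥2 unique peptides were used. HEK293T lysate (495 µg per sample) was treated in triplicate with fragment at 200 µM or vehicle for 3 h and then with Biotin-Ahx-Ub-VS at 0.5 µM final for 1 h. Labelled DUBs were then NeutrAvidin-enriched, digested with LysC and trypsin, and run by diaPASEF LC-MS/MS.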

USP46 = USP46 (UniProt P62068)
Chain of USP46 (P62068 whole entry): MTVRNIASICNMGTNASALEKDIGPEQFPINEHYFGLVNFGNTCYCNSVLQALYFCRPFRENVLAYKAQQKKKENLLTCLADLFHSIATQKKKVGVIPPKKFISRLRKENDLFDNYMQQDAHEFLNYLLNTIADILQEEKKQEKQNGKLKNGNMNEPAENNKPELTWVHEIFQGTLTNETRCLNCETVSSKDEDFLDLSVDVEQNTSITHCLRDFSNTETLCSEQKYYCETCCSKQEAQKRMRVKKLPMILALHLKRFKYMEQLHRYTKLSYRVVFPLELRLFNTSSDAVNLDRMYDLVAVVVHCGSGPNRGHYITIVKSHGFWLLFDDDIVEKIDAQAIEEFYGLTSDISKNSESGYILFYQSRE
Method in brief: as §1

USP47 = target: T2, USP47 (UniProt Q96K76)
T2 sequence (whole entry): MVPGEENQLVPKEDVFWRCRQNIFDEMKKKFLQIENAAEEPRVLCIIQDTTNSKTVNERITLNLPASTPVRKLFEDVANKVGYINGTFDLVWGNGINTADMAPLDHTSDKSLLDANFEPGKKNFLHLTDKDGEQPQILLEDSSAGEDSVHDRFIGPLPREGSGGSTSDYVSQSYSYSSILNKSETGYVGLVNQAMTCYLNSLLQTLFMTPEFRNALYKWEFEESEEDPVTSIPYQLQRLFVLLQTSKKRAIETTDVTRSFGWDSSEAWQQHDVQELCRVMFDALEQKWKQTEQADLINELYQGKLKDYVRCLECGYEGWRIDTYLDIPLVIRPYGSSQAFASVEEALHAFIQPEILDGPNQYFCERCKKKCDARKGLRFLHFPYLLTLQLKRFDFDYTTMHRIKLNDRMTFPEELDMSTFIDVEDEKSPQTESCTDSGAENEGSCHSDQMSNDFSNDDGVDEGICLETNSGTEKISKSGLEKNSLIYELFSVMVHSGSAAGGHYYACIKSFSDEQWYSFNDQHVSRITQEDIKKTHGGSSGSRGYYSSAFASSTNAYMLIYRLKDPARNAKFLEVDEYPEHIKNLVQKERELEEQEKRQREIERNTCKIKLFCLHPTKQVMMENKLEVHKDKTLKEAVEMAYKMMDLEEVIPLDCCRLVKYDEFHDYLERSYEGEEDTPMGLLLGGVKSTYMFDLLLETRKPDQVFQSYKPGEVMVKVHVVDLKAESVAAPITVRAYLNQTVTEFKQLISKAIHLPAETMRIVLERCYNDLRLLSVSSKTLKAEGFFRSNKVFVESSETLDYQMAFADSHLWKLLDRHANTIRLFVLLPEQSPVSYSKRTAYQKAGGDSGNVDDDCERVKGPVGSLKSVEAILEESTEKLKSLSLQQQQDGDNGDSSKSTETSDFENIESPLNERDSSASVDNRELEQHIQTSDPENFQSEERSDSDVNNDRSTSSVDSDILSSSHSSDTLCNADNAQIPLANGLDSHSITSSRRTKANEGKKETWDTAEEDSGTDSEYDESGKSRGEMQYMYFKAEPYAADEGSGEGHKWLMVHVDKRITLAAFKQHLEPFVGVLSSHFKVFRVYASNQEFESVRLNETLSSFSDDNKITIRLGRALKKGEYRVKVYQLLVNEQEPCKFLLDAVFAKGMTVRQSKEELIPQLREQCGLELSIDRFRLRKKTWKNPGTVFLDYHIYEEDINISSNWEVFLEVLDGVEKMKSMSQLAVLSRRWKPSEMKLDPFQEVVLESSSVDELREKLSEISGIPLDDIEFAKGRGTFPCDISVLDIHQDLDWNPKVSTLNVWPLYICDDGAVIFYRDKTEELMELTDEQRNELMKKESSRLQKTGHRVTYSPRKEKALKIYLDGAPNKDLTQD
Method in brief: as §1

USP48 = target: T3, USP48 (UniProt Q86UV5)
T3 sequence (whole entry): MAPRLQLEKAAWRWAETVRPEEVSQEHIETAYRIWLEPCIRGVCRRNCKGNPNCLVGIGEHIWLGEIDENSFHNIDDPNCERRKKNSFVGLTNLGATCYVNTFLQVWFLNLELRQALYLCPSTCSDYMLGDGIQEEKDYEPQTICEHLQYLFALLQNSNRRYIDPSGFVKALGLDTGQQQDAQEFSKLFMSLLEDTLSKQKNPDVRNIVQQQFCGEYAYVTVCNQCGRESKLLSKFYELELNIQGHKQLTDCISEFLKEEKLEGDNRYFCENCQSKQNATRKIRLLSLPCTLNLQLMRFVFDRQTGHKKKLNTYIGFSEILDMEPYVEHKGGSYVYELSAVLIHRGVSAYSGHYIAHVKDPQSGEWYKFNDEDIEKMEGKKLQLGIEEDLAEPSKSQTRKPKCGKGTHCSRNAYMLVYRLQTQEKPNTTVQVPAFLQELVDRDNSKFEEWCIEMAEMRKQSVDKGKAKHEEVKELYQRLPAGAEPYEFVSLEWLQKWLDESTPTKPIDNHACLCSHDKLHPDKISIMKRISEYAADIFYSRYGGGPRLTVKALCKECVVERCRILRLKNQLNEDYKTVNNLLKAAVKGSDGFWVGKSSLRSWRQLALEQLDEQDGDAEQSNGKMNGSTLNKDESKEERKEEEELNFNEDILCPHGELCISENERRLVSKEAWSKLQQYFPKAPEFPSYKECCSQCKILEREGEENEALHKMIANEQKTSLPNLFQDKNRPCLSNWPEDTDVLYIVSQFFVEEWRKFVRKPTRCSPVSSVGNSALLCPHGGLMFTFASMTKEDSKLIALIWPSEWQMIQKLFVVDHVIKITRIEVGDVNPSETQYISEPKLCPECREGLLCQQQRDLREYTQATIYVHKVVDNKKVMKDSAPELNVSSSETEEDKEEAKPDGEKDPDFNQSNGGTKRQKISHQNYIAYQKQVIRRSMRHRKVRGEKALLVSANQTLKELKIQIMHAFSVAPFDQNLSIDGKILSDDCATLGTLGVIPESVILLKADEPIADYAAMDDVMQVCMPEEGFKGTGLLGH
Method in brief: as §1

USP5 = target: T4, USP5 (UniProt P45974)
T4 sequence (whole entry): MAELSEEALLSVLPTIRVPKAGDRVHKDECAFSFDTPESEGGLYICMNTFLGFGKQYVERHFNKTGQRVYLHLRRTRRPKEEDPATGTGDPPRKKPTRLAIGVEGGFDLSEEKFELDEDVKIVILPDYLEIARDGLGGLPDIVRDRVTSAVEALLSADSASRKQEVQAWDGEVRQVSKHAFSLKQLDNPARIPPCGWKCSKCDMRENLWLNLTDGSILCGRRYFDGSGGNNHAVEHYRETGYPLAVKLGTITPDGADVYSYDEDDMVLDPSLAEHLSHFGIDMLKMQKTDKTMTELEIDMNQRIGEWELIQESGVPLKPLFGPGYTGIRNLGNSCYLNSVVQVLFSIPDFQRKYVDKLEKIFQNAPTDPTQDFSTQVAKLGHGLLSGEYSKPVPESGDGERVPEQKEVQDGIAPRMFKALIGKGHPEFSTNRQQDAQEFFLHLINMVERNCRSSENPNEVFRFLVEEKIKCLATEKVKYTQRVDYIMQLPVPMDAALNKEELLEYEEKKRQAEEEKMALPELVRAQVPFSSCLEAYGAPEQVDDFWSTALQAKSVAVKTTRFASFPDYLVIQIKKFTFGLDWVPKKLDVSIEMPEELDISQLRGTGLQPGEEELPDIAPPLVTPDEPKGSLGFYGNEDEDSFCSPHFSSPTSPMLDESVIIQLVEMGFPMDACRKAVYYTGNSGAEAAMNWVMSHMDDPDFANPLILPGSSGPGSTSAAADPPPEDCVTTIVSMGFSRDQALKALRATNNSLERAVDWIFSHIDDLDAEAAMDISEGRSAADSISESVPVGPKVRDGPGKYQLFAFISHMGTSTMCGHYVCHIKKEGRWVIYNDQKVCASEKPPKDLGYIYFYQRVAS
Method in brief: as §1

USP54 = USP54 (UniProt Q70EL1)
Method in brief: as §1

USP7 = USP7 (UniProt Q93009)
Chain of USP7 (Q93009 whole entry, looked up): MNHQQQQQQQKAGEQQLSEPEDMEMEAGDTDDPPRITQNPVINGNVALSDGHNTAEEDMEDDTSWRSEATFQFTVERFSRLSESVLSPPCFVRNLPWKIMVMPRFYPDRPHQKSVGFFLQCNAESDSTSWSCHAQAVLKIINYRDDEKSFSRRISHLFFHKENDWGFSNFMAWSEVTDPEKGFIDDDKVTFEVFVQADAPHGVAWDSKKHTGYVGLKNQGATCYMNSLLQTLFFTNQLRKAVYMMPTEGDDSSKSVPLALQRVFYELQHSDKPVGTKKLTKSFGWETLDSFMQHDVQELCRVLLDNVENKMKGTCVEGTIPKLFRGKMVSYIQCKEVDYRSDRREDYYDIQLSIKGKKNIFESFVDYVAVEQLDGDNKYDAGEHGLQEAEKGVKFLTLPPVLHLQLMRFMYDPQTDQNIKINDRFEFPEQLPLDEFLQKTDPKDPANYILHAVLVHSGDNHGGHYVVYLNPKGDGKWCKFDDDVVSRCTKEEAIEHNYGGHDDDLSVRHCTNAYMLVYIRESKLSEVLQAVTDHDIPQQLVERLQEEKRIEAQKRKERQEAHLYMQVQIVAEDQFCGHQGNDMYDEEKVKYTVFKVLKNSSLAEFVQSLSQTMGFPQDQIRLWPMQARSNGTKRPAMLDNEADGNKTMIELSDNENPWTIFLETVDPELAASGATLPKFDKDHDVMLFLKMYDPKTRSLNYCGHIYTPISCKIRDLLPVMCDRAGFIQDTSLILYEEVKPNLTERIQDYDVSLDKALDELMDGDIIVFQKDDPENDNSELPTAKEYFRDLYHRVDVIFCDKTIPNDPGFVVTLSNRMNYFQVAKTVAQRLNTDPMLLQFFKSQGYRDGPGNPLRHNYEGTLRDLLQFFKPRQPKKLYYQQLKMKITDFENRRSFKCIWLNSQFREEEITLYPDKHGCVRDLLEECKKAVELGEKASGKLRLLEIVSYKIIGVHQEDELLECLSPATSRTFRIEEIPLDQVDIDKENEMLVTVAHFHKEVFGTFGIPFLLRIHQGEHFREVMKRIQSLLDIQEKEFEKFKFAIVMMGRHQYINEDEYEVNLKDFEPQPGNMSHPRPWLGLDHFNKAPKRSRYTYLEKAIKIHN
Method in brief: as §1

USP8 = target: T5, USP8 (UniProt P40818)
T5 sequence (whole entry): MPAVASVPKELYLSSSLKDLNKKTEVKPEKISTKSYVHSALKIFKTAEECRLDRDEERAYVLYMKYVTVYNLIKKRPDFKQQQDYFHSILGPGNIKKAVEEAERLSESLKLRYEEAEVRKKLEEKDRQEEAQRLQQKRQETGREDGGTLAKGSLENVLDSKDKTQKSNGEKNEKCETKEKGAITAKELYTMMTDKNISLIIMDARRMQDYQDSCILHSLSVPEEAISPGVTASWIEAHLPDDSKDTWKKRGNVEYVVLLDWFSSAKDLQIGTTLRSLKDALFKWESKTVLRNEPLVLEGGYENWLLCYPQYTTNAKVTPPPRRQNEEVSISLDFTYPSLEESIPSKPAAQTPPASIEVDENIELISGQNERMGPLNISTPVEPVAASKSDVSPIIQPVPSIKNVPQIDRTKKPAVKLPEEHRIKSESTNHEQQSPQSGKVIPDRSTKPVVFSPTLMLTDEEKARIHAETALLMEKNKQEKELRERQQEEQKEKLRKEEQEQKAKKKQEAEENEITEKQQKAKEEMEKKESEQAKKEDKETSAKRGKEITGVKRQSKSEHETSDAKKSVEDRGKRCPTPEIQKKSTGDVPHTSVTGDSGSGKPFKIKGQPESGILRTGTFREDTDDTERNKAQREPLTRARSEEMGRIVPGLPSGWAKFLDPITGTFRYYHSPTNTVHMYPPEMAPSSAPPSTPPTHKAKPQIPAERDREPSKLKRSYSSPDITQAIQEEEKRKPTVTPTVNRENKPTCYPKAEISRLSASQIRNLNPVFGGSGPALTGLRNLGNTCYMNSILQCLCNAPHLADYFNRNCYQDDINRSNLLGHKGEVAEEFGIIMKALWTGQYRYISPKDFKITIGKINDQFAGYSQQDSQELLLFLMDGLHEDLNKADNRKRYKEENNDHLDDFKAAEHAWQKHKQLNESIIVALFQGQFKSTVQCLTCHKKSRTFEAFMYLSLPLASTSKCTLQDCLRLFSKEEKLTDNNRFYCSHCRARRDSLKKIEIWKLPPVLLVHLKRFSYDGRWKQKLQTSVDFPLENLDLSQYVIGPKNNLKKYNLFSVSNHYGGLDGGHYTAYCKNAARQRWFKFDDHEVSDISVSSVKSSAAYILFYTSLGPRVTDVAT
Method in brief: as §1

USP9X = USP9X (UniProt Q93008)
Chain of USP9X (Q93008 whole entry): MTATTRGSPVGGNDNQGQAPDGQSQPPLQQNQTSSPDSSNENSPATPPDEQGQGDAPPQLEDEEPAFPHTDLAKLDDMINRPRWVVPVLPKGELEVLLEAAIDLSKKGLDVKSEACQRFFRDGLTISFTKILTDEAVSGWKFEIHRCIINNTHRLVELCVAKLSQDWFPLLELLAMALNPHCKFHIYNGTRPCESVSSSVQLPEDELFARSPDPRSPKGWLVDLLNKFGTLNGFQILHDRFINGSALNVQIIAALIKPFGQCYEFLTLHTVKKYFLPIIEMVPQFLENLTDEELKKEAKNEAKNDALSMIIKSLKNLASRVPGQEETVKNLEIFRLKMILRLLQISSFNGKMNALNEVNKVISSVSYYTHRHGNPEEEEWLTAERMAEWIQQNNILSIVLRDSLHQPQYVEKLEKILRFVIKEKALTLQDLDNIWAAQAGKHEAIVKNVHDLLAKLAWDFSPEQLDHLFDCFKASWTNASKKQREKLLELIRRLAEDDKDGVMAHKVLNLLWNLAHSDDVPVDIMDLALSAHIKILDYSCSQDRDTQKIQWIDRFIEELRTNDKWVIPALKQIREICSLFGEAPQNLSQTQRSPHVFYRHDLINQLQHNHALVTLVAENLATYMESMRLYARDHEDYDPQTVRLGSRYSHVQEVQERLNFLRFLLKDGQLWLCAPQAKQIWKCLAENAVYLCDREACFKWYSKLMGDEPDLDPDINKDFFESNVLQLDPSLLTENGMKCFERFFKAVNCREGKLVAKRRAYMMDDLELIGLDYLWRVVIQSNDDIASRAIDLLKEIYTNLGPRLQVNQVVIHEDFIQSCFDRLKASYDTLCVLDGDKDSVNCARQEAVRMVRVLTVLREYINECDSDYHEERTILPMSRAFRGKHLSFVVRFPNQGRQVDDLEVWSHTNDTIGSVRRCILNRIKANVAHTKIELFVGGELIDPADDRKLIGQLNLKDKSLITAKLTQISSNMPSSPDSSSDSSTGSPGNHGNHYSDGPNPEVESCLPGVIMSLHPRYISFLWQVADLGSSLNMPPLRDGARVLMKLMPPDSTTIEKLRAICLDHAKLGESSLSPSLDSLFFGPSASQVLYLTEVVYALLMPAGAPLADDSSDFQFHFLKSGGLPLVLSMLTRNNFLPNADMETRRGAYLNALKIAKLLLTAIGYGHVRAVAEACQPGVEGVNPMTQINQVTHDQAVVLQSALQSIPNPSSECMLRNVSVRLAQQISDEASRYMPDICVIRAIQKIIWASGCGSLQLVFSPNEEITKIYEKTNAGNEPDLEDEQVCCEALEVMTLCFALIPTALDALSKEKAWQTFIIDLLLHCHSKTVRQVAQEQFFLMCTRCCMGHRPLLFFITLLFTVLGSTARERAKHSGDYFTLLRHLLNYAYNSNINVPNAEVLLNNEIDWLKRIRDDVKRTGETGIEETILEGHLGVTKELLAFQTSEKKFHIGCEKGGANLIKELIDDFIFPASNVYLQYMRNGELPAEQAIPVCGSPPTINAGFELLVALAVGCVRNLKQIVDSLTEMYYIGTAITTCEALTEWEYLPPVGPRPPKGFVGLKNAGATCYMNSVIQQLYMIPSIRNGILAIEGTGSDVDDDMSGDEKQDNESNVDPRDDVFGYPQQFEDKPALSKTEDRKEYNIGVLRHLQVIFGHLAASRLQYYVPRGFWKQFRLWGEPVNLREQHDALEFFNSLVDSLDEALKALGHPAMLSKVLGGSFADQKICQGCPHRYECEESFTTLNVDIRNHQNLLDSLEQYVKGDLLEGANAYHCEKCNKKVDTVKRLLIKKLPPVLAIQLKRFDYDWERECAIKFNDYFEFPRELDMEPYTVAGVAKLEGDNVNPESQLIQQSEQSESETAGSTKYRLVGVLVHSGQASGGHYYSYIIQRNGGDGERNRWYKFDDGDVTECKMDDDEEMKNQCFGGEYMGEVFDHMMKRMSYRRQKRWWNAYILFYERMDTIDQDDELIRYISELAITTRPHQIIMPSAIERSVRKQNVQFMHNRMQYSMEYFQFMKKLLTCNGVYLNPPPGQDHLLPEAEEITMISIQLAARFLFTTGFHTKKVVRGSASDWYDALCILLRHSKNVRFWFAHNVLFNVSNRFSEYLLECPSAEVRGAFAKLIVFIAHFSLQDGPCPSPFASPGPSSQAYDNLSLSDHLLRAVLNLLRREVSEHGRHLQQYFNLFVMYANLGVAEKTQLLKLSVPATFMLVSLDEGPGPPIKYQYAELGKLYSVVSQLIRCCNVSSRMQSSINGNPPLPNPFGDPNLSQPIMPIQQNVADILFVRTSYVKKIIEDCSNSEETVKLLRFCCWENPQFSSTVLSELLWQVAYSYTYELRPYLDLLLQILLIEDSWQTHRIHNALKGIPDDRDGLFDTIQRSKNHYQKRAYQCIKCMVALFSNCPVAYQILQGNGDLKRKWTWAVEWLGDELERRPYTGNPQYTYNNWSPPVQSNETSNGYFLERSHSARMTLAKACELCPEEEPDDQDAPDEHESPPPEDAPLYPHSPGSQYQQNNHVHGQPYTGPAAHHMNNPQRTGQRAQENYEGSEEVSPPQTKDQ
Method in brief: as §1

UniProt O00487 = target: UniProt O00487
Chain of UniProt O00487 (O00487 whole entry): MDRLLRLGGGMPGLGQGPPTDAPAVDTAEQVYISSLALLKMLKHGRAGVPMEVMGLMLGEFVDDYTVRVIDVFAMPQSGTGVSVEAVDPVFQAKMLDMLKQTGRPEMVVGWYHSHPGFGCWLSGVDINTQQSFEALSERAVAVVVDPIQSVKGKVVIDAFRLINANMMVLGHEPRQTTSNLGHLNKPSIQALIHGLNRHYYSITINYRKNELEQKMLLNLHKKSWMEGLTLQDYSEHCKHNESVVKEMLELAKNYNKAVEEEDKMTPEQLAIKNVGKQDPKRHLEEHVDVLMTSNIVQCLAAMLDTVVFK
Method in brief: as §1

Measured: log2 ratio of Biotin-Ahx-Ub-VS probe labelling

O=C(CCl)Nc1ccccc1C(F)(F)F
inactive: USP42 0.398 | USP46 0.0498 | USP47 -0.374 | USP48 -0.257 | USP5 -0.323 | USP54 0.637 | USP7 -0.404 | USP8 -0.029 | USP9X -0.0415 | UniProt O00487 -0.162

O=C(CCl)N1CCC(C(=O)N2CCCC2)CC1
inactive: USP42 -0.161 | USP46 0.0393 | USP47 -0.0567 | USP48 0.126 | USP5 -0.266 | USP54 -0.159 | USP7 -0.543 | USP8 -0.0342 | USP9X -0.0236 | UniProt O00487 -0.108

O=C(CCl)Nc1cc2c(cc1Cl)OCCCO2
inactive: USP42 0.621 | USP46 0.0317 | USP47 -0.676 | USP48 -0.438 | USP5 0.232 | USP54 -0.0568 | USP7 -0.0845 | USP8 -0.029 | USP9X 0.118 | UniProt O00487 -0.147

From the supplement of paper PMC11732987, “Enantioselective OTUD7B fragment discovery through chemoproteomics screening and high-throughput optimisation” (Communications Chemistry, 2025)
